Compound activity: PubChem BioAssay, National Center for Advancing Translational Sciences (NCATS)
An excerpt weighted towards active compounds, which were near 18% of everything screened.
IL1B secr inh: blocks inflammasome-driven IL-1 beta release. activity change, % at 57.5 µM. THP-1 LPS/ATP IL-1B secretion, AlphaLISA, 16 h; stronger effect = lower value. 4.7% of 360,000 active; in the data active = activity change below about -50%; inconclusive = mostly about -30% to -49%; also: % is scaled to controls: 0 for no effect and ±100 for the full control effect
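THP-1 cells pretreated 1 hr with compounds (up to 57.5 uM final), then stimulated with LPS (250 ng/mL final) plus ATP (1.25 mM final); secreted IL-1B measured by AlphaLISA after 16 hr, decreased signal indicating inhibition.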
DT40 TDP1 no CPT: qHTS for Inhibitors of human tyrosyl-DNA phosphodiesterase 1 (TDP1): qHTS in cells in absence of CPT; AID 686978, 2013; 15% of 420,000 active; Potency, µM (top dose mostly 46.2 µM), inactives show top-dose activity change, negative = growth inhibition, hits mostly inhibitors; DT40 Tdp1-/- hTDP1 cells, no CPT, ATP luminescence, 48 h; also: potency is read from the fitted curve at half-maximal effect; % is scaled to controls: 0 for no effect and ±100 for the full control effect; nearly all actives have a fitted effect of over 55% in size
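Camptothecin absent (DMSO only). Human TDP1-complemented DT40 knockout cells, 400 cells/well, 37 °C for minimum 48 hr; ATP measured via CellTiter-Glo, 30 min dark incubation, luminescence.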
HepG2 viability: HepG2 cytotoxicity, counter-screen for TGF-b inhibitors | HepG2 CAGA-GFP viability, ATP luminescence, 18 h | Potency, µM (series often up to 46.1 µM), inactives show at the top dose activity change, negative = cytotoxicity, usual class: cytotoxic | 0.76% of 410,000 active; also: potency is read from the fitted curve at half-maximal effect
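HepG2 CAGA-GFP cells (1000/well, DMEM with 1% FBS) received compound, then TGF-beta at 500 pg/mL final, and were incubated 18 hours at 37 degrees C. Viability was read by CellTiter-Glo luminescence. Media-only wells were set as complete cell-killing and DMSO as no toxicity.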
TGFb SMAD3 inh: TGF-b pathway inhibition; HepG2 CAGA-GFP TGF-b/SMAD3 reporter, GFP fluorescence, 18 h; TGF-beta stimulated, 500 pg/mL final; Potency, µM (top dose mostly 46.1 µM), without a hit: at the highest dose activity, negative = inhibition, actives largely listed as inhibitors; 1.2% of 410,000 active; AID 588855; also: potency is read from the fitted curve at half-maximal effect; % is scaled to controls: 0 for no effect and ±100 for the full control effect; nearly all actives have a fitted effect of over 65% in size
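HEPG2 CAGA-GFP, 1000 cells/well; 2 h settle, 37 C; cpd via pin tool; TGF-b 500 pg/mL final; 18 h, 37 C; GFP imaging ex488/em500-530; %Activity normalised to -TGF-b and +DMSO controls; CRC fit, curve class.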
TDP1 block: TDP1 (human) enzyme inhibition; Q9NUW8; recombinant TDP1, AlphaScreen DNA substrate cleavage; Potency, µM (titrated, usually from 130 µM), for inactives: top-dose activity change, negative = inhibition, hits mostly inhibitors; 0.28% of 350,000 active; also: potency is read from the fitted curve at half-maximal effect; % is scaled to controls: 0 for no effect and ±100 for the full control effect; nearly all actives have a fitted effect of over 40% in size
Target sequence (Q9NUW8 whole entry, looked up): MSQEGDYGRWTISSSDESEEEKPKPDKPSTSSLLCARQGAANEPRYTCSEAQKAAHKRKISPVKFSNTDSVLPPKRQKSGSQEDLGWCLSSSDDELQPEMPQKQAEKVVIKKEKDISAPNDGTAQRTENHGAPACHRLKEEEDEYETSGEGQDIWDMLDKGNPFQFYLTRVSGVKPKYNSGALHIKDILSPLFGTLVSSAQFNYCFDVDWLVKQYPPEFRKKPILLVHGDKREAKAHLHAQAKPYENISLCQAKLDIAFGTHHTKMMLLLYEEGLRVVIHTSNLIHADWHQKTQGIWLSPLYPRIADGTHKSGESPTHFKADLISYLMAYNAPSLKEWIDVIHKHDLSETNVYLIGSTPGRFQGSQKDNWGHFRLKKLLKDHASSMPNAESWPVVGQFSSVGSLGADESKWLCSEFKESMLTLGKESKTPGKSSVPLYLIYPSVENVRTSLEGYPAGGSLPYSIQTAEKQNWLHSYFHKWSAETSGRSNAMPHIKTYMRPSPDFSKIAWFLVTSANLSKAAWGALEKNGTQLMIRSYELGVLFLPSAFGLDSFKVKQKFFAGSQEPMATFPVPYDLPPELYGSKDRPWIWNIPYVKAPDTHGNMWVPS
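Recombinant human Tdp1 (E. coli-expressed, 1 nM final) preincubated with compounds 15 min at room temperature, then 5'-biotin/3'-phosphotyrosine-FITC DNA substrate (15 nM final) added for 5 min. AlphaScreen beads (10 ug/ml final) added 10 min; cleavage lowers signal.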
TDP1 cell CPT: growth inhibition of DT40 Tdp1-/-;hTDP1 cells with camptothecin (screen for TDP1 inhibitors); Potency, µM (titrated, usually from 46.2 µM), without a hit: at the top dose activity change, negative = growth inhibition, usual class: inhibitors; chicken DT40 Tdp1-/-;hTDP1 cells + 20 nM CPT, ATP luminescence, 48 h; 12% of 420,000 active; also: potency is read from the fitted curve at half-maximal effect; % is scaled to controls: 0 for no effect and ±100 for the full control effect; nearly all actives have a fitted effect of over 55% in size
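Chicken DT40 Tdp1-/- cells complemented with human TDP1, 400 cells/well, exposed to compounds plus 20 nM camptothecin for at least 48 h at 37 C; viability read as ATP content by CellTiter-Glo luminescence.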
* marks the source's active call; other numbers are inactive results; i = inactive; ? = inconclusive; / = no result shown; ! = not active in a repeat. Unless noted, calls follow the shape of the dose curve; as a rule, active = well fitted curve in the direction sought with a large enough effect; inconclusive = small, poorly fitted or top-dose-only effect, or another doubt; inactive = no such curve, though single readings can be large; an effect the other way counts as inactive or inconclusive.

SMILES	IL1B secr inh	DT40 TDP1 no CPT	HepG2 viability	TGFb SMAD3 inh	TDP1 block	TDP1 cell CPT
Cc1ccnc(NC(=O)C2CCN(S(=O)(=O)c3ccc(C)c(C)c3)CC2)c1	-84*	-20%	-5%	-5%	/	-4%
CC(C)C[C@@H](C(=O)NCc1ccco1)N1C(=O)N2CCc3c([nH]c4ccccc34)[C@@]2(C)C1=O	-1	5.2µM*	-66%	?	/	?
O=C1CCC(C(=O)NCc2ccc3c(c2)OCO3)N1 (configuration not stated)	0	3%	-3%	14%	6%	11%
O=C(c1ccccc1F)N1CCN(c2cccc(C(F)(F)F)c2)CC1	-23	16µM*	-24%	5%	4%	?
CCN1CCN(CCCNC(=O)c2ccc3c(c2)NC(=O)/C(=C\c2cccc(C)c2)S3)CC1	-87*	?	13µM*	?	9%	16µM*
CCCCCCCN1CCC(=O)N([C@H](CO)CC(C)C)CC1	-1	23µM*	10%	7%	/	?
CC1CCC(Nc2nc3c(-c4cccc(C(F)(F)F)c4)nnn3c3ccccc23)CC1 (configuration not stated)	/	29µM*	7%	-2%	9%	?
COc1ccc(C)cc1NS(=O)(=O)c1cccc2nonc12	-2	-7%	5%	6%	7%	-23%
COc1ccc(C2=Nn3c(nnc3-c3ccccc3OC)SC2)cc1	/	/	/	/	0%	/
C#CCn1c(=NC(=O)c2cccs2)sc2cccc(OC)c21	51	13µM*	-34%	-17%	-6%	?
CCOc1ccc(-c2cc(NC(=O)c3ccc(C)cc3)c(C(=O)OC)s2)cc1	/	-18%	-32%	-1%	-3%	-13%
Cc1ccc(N(C)S(=O)(=O)c2ccc3c(c2)CCC(=O)N3)cc1C	/	/	/	/	-3%	/
CCCN1CCN(CCNC(=O)Nc2ccccc2OCC)CC1	/	0%	1%	34%	0%	-4%
CCn1c(COc2ccc(C)cc2)nnc1SCC(=O)Nc1cc(OC)ccc1OC	-5	21µM*	-24%	-4%	5%	?
O=C(COc1ccc(-c2ccccc2)cc1)N/N=C/c1cc(O)ccc1Br	-95*	16µM*	-63%	13µM*	4%	?
CCNc1nc(SC(C)C(=O)Nc2ccccc2)nc(N(C)C)n1 (configuration not stated)	-16	?	-5%	-1%	0%	?
O=C1CSC(c2ccc([N+](=O)[O-])cc2)N1c1ccccc1 (configuration not stated)	-6	3%	-13%	0%	/	20%
COC(=O)c1ccc(NC(=O)c2cccc(N3C(=O)C4C5C=CC(C6CC56)C4C3=O)c2)cc1 (configuration not stated)	i	7.3µM*	0%	0%	-7%	8.2µM*
COc1cc(F)c(S(=O)(=O)N2CCCN(S(=O)(=O)c3ccc4c(c3)OCCO4)CC2)c(F)c1	/	/	/	/	0%	/
CC(C)(C)[C@H]1COC(=O)[C@H](NC(=O)OCC2c3ccccc3-c3ccccc32)C/C=C\C[C@@H](CC(=O)N[C@H](CO)Cc2ccccc2)C(=O)N1	8	8.2µM*	-35%	-8%	-7%	7.3µM*
Brc1ccc(CNCCCSc2ncccn2)cc1	-1	16µM*	-32%	-2%	5%	15µM*
CCCCCOc1ccc(C(=O)CCN2CCOCC2)cc1	-18	8.2µM*	-32%	?	/	5.8µM*
O=C(NC1CCCCC1)[C@@H]1CC=C[C@@H]2CCN(Cc3ccc(Cl)c(Cl)c3)C(=O)[C@@H]21	/	?	7%	15%	/	?
CC(C)(C)n1nnnc1C(c1ccc(C#N)cc1)N1CCCC2(CCCCC2)C1 (configuration not stated)	?	23µM*	-14%	13%	0%	21µM*
Cn1c2ccccc2c(=O)c2c(=O)n(-c3ccccc3)c(-c3ccc(C(C)(C)C)cc3)nc21	65	?	24%	2%	0%	?
SMILES	IL1B secr inh	DT40 TDP1 no CPT	HepG2 viability	TGFb SMAD3 inh	TDP1 block	TDP1 cell CPT
Cc1ccc(CN2CCCn3nc(C(=O)NCCN(C)C)cc3C2=O)cc1	/	0%	0%	-2%	1%	-3%
COc1ccc(C(=O)Cn2nnc(-c3ccccc3NC(=O)c3ccco3)n2)cc1	-11	8.2µM*	3%	-26%	0%	?
COc1ccc(OC)c(CCNC(=O)Cn2nc(C)n3c(cc4sccc43)c2=O)c1	/	-10%	-16%	?	2%	-2%
CCOc1ccc(CCNC(=O)COC(=O)c2ccc[nH]c2=O)cc1OCC	21	2%	6%	0%	0%	-3%
Cn1c(N)c(C(=O)COC(=O)COc2cc(Cl)c(Cl)cc2Cl)c(=O)n(C)c1=O	10	-23%	-2%	-1%	-1%	-26%
Cc1ccc(CCNC(=O)c2ccc(CNS(=O)(=O)c3ccccc3)cc2)cc1	/	5.8µM*	-4%	38%	-2%	6.5µM*
CN1CCN(CCCN2c3ccccc3Sc3ccc(Cl)cc32)CC1	-64*!	21µM*	11µM*!	?	8%	4.6µM*!
COc1ccc(C2CC(=O)Oc3c(C(CCN4CCCC(C)C4)c4cc(OC)c(OC)c(OC)c4)c(OC)cc(OC)c32)cc1 (configuration not stated)	/	/	2%	-4%	9%	/
COc1ccc(CNC(=O)CCCCCNc2nc(=S)[nH]c3ccccc23)cc1	-16	10µM*	-1%	2%	8%	?
O=C(NCc1ccncc1)c1csc([C@@H]2C[C@H](O)[C@@H](CO)O2)n1	0	-2%	-11%	9%	/	-15%
NC(=S)N/N=C/c1ccc(-c2cc(Cl)c(Cl)cc2Cl)o1	29	4.6µM*	-17%	-18%	8%	3.7µM*
Cc1cc(C)cc(-n2c(SCC(=O)NCc3ccc4c(c3)OCO4)nc3ccccc3c2=O)c1	-8	18µM*	28%	0%	-1%	7.3µM*
COc1ccc2[nH]c(=O)c(CN(CC3CCCO3)C(=S)Nc3ccc(C)cc3)cc2c1 (configuration not stated)	-5	16µM*	-1%	0%	0%	-29%
Cc1c(C(=O)N2CCN(c3ccc(F)cc3)CC2)sc2nc(-c3ccccc3)cn12	0	-28%	-16%	-2%	6%	-25%
